# Tests used:
# Test in all cases: DAPPL (digital affinity profiling via proximity ligation, sequencing); 10 mM Tris-HCl pH 7.5, 50 mM NaCl, 1 mM DTT, 4% glycerol, room temperature, 30 min; GST-TFs on glutathione beads, 16-mer random dsDNA library, 0.1% formaldehyde crosslink after washing; high values mean tight binding
# FEV = target: T1, FEV (Homo sapiens, UniProt Q99581 1-238); conditions: protein: recombinant; tags: N-terminal GST; dsDNA, one strand shown
# T1 sequence: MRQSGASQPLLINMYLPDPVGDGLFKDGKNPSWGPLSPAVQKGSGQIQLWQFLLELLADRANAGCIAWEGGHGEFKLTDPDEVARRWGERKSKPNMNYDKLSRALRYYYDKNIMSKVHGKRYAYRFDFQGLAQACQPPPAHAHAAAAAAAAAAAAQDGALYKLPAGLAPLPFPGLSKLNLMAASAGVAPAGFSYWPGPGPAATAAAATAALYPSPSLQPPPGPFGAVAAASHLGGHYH
# Summary of the method: (§1)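 Each value of binding signal is a hexamer's read frequency for a factor divided by the same hexamer's frequency in the tag-only sample. Barcoded, bead-captured GST fusions of human transcription factors made in yeast were pooled with that sample and incubated with 200 nmole of a random double-stranded 16-mer DNA library in Tris/NaCl/DTT/glycerol buffer at room temperature for 30 min. Washing, 0.1% formaldehyde crosslinking, proximity ligation, PCR and Illumina NextSeq500 sequencing followed.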
# ETV5 = ETV5 (Homo sapiens, UniProt P41161 1-510); conditions: protein: recombinant; tags: N-terminal GST; dsDNA, one strand shown
# Summary of the method: as §1
# HSF1 = HSF1 (Homo sapiens, UniProt Q00613 1-529); conditions: protein: recombinant; tags: N-terminal GST; chain copies: 3; dsDNA, one strand shown
# Summary of the method: as §1
# SPIC = target: T2, SPIC (Homo sapiens, UniProt Q8N5J4 1-248); conditions: protein: recombinant; tags: N-terminal GST; dsDNA, one strand shown
# T2 sequence: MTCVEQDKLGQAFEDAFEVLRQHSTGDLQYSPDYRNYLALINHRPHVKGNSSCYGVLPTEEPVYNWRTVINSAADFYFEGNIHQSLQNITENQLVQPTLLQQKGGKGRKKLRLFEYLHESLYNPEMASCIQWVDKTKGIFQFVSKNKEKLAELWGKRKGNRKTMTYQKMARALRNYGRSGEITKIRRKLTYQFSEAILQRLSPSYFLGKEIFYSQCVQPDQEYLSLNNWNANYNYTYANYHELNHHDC
# Summary of the method: as §1
# ELF4 = ELF4 (Homo sapiens, UniProt Q99607 1-663); conditions: protein: recombinant; tags: N-terminal GST; dsDNA, one strand shown
# Summary of the method: as §1
# ELK4 = target: T3, ELK4 (Homo sapiens, UniProt P28324-2 1-405); conditions: protein: recombinant; tags: N-terminal GST; dsDNA, one strand shown
# T3 sequence: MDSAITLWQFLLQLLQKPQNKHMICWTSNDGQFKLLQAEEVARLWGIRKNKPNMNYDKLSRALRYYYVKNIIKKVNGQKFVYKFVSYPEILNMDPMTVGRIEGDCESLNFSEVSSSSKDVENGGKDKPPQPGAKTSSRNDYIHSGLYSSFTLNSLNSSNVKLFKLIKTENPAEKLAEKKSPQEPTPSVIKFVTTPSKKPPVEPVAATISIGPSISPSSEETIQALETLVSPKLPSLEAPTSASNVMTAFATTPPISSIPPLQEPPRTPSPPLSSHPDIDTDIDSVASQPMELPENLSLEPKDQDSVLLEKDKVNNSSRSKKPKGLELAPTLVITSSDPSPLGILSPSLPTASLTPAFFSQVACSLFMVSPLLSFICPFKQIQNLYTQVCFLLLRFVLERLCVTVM
# Summary of the method: as §1
# ETV2 = target: T4, ETV2 (Homo sapiens, UniProt O00321 1-342); conditions: protein: recombinant; tags: N-terminal GST; dsDNA, one strand shown
# T4 sequence: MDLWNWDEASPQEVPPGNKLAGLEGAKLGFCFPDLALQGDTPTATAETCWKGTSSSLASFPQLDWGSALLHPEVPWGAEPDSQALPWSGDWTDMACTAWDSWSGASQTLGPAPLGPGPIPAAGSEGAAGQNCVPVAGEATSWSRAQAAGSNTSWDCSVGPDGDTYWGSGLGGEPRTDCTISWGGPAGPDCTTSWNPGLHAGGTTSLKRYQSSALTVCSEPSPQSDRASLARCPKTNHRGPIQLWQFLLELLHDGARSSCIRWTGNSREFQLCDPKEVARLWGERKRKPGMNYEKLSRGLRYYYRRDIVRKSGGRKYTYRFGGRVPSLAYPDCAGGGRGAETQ
# Summary of the method: as §1
# ELF3 = target: T5, ELF3 (Homo sapiens, UniProt P78545 1-371); conditions: protein: recombinant; tags: N-terminal GST; dsDNA, one strand shown
# T5 sequence: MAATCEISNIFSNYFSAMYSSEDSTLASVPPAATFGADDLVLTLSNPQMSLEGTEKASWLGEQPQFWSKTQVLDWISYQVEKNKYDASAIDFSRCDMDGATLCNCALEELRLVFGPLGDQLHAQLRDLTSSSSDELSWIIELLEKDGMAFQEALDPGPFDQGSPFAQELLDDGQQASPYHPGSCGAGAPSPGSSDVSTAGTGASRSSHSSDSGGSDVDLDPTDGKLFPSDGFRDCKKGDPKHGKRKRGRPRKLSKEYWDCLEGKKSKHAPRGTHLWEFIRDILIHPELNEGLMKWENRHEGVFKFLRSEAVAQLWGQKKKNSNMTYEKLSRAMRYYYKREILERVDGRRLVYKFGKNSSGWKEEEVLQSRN
# Summary of the method: as §1
# CRX = CRX (Homo sapiens, UniProt O43186 1-299); conditions: protein: recombinant; tags: N-terminal GST; dsDNA, one strand shown
# Summary of the method: as §1
# ETV1 = ETV1 (Homo sapiens, UniProt P50549 1-477); conditions: protein: recombinant; tags: N-terminal GST; dsDNA, one strand shown
# Summary of the method: as §1
# ERF = target: T6, ERF (Homo sapiens, UniProt P50548 1-548); conditions: protein: recombinant; tags: N-terminal GST; dsDNA, one strand shown
# T6 sequence: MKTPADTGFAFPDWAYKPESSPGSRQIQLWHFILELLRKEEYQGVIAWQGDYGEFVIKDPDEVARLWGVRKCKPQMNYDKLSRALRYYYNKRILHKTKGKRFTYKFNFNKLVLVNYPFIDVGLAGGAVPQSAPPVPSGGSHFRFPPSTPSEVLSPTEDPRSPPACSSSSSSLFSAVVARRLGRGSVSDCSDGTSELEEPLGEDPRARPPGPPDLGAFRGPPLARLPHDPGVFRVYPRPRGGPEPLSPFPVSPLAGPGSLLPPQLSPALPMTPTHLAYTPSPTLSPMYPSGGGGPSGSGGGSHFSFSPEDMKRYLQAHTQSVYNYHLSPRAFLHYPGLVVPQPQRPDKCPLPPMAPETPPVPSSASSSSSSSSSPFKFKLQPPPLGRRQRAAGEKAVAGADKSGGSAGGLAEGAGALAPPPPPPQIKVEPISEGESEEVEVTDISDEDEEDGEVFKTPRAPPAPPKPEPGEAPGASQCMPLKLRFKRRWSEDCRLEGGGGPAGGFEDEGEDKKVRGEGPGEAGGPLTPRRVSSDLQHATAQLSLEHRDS
# Summary of the method: as §1
# ETV3L = target: T7, ETV3L (Homo sapiens, UniProt Q6ZN32 1-361); conditions: protein: recombinant; tags: N-terminal GST; dsDNA, one strand shown
# T7 sequence: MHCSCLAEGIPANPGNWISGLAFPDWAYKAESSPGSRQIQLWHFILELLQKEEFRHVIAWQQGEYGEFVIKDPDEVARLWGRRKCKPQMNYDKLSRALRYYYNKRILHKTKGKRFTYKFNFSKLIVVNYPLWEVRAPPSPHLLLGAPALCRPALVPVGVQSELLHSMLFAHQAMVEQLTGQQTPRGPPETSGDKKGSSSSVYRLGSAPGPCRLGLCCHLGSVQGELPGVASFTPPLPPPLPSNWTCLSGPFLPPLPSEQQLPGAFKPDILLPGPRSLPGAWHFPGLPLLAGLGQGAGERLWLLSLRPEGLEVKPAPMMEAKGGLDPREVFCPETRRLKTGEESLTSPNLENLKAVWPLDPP
# Summary of the method: as §1
# ETS2 = target: T8, ETS2 (Homo sapiens, UniProt P15036 1-469); conditions: protein: recombinant; tags: N-terminal GST; dsDNA, one strand shown
# T8 sequence: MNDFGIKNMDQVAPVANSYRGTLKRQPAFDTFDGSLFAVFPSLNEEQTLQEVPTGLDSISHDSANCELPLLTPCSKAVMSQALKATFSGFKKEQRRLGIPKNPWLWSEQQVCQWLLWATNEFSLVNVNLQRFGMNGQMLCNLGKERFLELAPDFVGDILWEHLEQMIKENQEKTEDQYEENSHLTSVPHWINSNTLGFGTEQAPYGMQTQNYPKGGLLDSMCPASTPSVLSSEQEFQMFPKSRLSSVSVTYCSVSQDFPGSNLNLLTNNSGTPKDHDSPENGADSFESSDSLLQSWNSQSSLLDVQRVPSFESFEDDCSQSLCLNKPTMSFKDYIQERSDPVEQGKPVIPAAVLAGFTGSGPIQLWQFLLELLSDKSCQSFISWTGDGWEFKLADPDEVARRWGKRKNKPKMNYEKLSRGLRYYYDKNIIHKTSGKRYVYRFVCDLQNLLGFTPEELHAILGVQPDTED
# Summary of the method: as §1
# SPDEF = target: T9, SPDEF (Homo sapiens, UniProt O95238 1-335); conditions: protein: recombinant; tags: N-terminal GST; dsDNA, one strand shown
# T9 sequence: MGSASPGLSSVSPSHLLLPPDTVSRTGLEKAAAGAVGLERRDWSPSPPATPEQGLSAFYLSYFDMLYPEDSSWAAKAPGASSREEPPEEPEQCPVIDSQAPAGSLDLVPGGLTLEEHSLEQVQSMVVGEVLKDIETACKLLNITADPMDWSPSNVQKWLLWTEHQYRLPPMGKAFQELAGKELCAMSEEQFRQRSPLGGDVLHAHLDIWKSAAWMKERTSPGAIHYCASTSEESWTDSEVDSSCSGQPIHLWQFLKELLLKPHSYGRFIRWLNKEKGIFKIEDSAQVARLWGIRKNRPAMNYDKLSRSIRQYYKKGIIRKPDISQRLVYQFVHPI
# Summary of the method: as §1
# ETV7 = target: T10, ETV7 (Homo sapiens, UniProt Q9Y603 1-341); conditions: protein: recombinant; tags: N-terminal GST; dsDNA, one strand shown
# T10 sequence: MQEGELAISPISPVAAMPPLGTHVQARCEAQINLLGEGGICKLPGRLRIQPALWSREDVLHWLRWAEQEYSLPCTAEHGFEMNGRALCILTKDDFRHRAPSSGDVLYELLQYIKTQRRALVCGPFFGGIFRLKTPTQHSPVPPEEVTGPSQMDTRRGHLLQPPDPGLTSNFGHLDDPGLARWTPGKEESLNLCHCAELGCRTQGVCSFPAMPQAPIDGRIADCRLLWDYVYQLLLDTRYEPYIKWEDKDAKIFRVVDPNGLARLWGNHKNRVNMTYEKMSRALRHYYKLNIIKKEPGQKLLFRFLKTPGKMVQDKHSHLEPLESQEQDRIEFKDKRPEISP
# Summary of the method: as §1
# ELF5 = target: T11, ELF5 (Homo sapiens, UniProt Q9UKW6-2 1-255); conditions: protein: recombinant; tags: N-terminal GST; dsDNA, one strand shown
# T11 sequence: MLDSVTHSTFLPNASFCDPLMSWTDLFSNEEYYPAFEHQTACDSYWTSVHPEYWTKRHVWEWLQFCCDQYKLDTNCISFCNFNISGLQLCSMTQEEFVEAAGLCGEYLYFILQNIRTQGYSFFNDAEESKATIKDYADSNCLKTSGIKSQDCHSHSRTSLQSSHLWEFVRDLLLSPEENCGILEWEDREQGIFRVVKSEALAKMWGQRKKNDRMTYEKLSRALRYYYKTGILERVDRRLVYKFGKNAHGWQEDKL
# Summary of the method: as §1
# ETV3 = target: T12, ETV3 (Homo sapiens, UniProt P41162-2 1-143); conditions: protein: recombinant; tags: N-terminal GST; dsDNA, one strand shown
# T12 sequence: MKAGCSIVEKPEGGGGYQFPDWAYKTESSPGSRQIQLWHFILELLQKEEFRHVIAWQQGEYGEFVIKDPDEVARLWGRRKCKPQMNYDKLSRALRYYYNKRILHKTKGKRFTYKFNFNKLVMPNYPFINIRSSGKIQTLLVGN
# Summary of the method: as §1
# ETV6 = ETV6 (Homo sapiens, UniProt P41212 1-452); conditions: protein: recombinant; tags: N-terminal GST; dsDNA, one strand shown
# Summary of the method: as §1
# Chain of CRX (O43186 whole entry): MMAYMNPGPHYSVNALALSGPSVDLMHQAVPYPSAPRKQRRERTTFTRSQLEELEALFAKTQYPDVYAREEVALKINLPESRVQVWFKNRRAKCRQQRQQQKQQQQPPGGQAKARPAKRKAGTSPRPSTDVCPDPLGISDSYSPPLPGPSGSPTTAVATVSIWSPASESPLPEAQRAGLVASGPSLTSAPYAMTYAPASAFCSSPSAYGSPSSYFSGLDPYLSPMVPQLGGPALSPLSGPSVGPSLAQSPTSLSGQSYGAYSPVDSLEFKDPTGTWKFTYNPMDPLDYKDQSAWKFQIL
# Chain of ETV1 (P50549 whole entry): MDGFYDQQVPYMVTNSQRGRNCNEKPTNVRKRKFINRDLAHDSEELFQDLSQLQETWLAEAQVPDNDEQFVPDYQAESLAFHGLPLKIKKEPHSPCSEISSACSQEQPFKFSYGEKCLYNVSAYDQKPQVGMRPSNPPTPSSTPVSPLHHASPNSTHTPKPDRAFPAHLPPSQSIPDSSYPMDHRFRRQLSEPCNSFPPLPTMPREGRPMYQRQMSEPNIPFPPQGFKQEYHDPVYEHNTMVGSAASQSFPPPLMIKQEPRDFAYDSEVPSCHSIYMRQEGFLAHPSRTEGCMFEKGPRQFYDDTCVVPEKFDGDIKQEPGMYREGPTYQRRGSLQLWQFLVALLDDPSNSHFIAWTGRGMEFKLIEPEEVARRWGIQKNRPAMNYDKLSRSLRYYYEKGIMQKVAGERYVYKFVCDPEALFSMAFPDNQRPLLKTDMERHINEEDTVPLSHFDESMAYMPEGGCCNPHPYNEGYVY
# Chain of HSF1 (Q00613 whole entry): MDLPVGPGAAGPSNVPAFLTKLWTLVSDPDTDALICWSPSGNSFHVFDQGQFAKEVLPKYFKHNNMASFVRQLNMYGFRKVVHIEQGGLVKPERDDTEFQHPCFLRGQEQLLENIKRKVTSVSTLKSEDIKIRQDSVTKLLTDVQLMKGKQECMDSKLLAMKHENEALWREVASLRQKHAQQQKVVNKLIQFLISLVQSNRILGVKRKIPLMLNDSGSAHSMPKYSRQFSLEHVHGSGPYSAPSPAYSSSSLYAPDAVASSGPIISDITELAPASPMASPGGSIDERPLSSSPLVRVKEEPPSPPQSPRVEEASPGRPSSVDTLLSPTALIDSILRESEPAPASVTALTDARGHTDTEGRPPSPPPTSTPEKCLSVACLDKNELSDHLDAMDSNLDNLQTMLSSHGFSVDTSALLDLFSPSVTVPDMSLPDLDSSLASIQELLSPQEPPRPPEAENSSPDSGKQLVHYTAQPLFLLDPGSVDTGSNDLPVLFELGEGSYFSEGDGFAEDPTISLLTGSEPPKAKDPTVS
# Chain of ETV6 (P41212 whole entry): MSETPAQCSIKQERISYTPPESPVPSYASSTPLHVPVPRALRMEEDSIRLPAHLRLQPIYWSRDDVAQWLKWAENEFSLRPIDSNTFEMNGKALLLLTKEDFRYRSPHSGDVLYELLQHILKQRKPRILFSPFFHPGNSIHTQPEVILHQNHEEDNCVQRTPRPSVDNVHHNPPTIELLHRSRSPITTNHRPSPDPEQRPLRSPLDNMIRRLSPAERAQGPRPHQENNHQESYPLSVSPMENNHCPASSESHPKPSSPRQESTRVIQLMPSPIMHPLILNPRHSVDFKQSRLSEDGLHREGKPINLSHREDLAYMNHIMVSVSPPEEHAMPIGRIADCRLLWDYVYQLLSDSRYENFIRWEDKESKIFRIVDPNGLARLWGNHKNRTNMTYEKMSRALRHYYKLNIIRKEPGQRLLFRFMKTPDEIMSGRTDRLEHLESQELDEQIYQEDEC
# Chain of ELF4 (Q99607 whole entry): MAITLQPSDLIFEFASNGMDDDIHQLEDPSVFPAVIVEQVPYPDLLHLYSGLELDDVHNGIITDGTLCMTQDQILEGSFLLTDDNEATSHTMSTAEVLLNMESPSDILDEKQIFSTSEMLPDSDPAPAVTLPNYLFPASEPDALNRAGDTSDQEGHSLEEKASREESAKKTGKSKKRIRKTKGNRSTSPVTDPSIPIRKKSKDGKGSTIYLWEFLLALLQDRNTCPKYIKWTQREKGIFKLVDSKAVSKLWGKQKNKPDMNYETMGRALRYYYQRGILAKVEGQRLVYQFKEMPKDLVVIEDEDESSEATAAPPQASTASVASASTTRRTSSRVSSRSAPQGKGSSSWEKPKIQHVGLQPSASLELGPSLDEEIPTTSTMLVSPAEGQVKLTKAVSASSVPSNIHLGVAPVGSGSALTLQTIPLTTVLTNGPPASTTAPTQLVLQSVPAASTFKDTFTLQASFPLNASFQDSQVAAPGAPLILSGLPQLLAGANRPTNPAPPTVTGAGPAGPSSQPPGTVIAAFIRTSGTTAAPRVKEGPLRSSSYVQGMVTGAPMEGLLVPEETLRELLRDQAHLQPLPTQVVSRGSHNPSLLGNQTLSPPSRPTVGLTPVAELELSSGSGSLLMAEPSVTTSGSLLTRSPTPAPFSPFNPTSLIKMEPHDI
# Chain of ETV5 (P41161 whole entry): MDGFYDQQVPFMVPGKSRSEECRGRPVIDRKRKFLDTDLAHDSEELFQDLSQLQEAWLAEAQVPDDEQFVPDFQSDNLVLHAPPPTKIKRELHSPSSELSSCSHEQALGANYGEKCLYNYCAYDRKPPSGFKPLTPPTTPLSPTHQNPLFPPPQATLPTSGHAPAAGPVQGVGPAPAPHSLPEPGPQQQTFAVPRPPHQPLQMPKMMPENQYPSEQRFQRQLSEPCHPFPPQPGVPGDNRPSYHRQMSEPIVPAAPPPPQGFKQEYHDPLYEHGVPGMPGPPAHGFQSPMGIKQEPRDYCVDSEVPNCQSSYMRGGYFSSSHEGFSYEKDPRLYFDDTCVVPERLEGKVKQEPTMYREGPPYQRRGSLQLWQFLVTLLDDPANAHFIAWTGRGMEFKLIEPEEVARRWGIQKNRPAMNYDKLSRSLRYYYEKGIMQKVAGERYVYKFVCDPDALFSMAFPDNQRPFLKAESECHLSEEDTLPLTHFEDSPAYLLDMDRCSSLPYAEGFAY
sequence,measurement,setting,value
TCTAGT,binding signal,FEV,"1.03 fold enrichment (6-mer frequency, TF over GST control)"
same,binding signal,ETV5,"1.06 fold enrichment (6-mer frequency, TF over GST control)"
same,binding signal,HSF1,"2.32 fold enrichment (6-mer frequency, TF over GST control)"
same,binding signal,SPIC,"1.18 fold enrichment (6-mer frequency, TF over GST control)"
same,binding signal,ELF4,"1.09 fold enrichment (6-mer frequency, TF over GST control)"
same,binding signal,ELK4,"1.17 fold enrichment (6-mer frequency, TF over GST control)"
same,binding signal,ETV2,"1.04 fold enrichment (6-mer frequency, TF over GST control)"
same,binding signal,ELF3,"1.28 fold enrichment (6-mer frequency, TF over GST control)"
same,binding signal,CRX,"1.37 fold enrichment (6-mer frequency, TF over GST control)"
same,binding signal,ETV1,"1.01 fold enrichment (6-mer frequency, TF over GST control)"
same,binding signal,ERF,"1.25 fold enrichment (6-mer frequency, TF over GST control)"
same,binding signal,ETV3L,"1.05 fold enrichment (6-mer frequency, TF over GST control)"
same,binding signal,ETS2,"1.17 fold enrichment (6-mer frequency, TF over GST control)"
same,binding signal,SPDEF,"1.06 fold enrichment (6-mer frequency, TF over GST control)"
same,binding signal,ETV7,"1.1 fold enrichment (6-mer frequency, TF over GST control)"
same,binding signal,ELF5,"1.04 fold enrichment (6-mer frequency, TF over GST control)"
same,binding signal,ETV3,"1.08 fold enrichment (6-mer frequency, TF over GST control)"
same,binding signal,ETV6,"1.12 fold enrichment (6-mer frequency, TF over GST control)"

# — publication PMC7862700, “An all-to-all approach to the identification of sequence-specific readers for epigenetic DNA modifications on cytosine”
